Source: PubChem
The list is not random: actives were taken first. Their share in the collection is about 9.9%.
Tau fluor counter = counter-screen for tau fibril formation inhibitors. tau K18 P301L Alexa594 fluorescence, heparin fibrillization. Potency, µM (doses to about 57.7 µM), for the others: at the top dose activity change, negative = decrease. hit rate 0.93% among 280,000. AID 1463; further: nearly all actives have a fitted effect of over 55% in size
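Human tau K18 P301L (15 uM unlabeled, 0.24 uM Alexa 594-labeled) in 100 mM sodium acetate pH 7 with 20 uM heparin, 6 hr at 37 C. ThT 30 uM added, 1 hr ambient; Alexa 594 FP and total fluorescence read at 555/632 nm.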
JMJD2E inh = inhibitors of human JMJD2E histone demethylase | B2RXH2 | hit rate 1.6% among 230,000 | JMJD2E catalytic domain, FDH-coupled NADH fluorescence (FDH is formaldehyde dehydrogenase) | Potency, µM (highest dose often 57.1 µM), for inactives: top-dose activity change, negative = inhibition, actives largely listed as inhibitors; active means well fitted inhibition curve with a large enough effect, not every such curve was filed as active; inconclusive means small, poorly fitted or top-dose-only effect, or another doubt; inactive means no such curve, though single readings can be large or run the other way;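 further: 0% = wells with enzyme and -100% = buffer wells without enzyme; nearly all actives have a fitted effect of over 50% in size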
Tau ThT inhib = tau fibrillization inhibition (ThT binding). recombinant tau K18 P301L, heparin-induced fibrillization, ThT fluorescence. Potency, µM (highest dose often 57.4 µM), for the others: at the highest dose activity, negative = inhibition, actives largely listed as inhibitors. hit rate 2.1% among 270,000; further: nearly all actives have a fitted effect of over 55% in size
Target sequence (P10636 561-689 P618L limits assumed): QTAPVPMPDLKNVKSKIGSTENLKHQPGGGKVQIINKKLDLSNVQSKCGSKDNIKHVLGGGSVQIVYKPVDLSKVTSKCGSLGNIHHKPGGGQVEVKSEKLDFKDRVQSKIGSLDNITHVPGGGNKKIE
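Using a mix of unlabeled (15 uM) and Alexa 594-labeled (0.24 uM) tau K18 P301L, heparin-triggered fibrillization over 6 hr at 37 C was scored by ThT fluorescence.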
ALDH1A1 inh = inhibitors of human aldehyde dehydrogenase 1A1; P00352; Purified ALDH1A1, NADH fluorescence, propionaldehyde substrate; Potency, µM (top dose mostly 75.3 µM), for the others: at the top dose activity, negative = inhibition, actives largely listed as inhibitors; hit rate 7.3% among 220,000; AID 1030; active means well fitted inhibition curve with a large enough effect, not every such curve was filed as active; inconclusive means small, poorly fitted or top-dose-only effect, or another doubt; inactive means no such curve, though single readings can be large or run the other way;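 further: plate controls were no enzyme wells and a reference inhibitor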
Tau FP inhib = inhibitors of human tau fibril formation | hit rate 0.39% among 280,000 | K18 P301L tau heparin fibrillization, Alexa594 FP, 6 h | AID 1468 | Potency, µM (highest dose often 57.7 µM), for inactives: at the top dose activity, negative = inhibition, actives largely listed as inhibitors; further: nearly all actives have a fitted effect of over 55% in size
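Recombinant K18 P301L […], labeled with Alexa 594 at 0.24 uM over 15 uM unlabeled; heparin inducer 20 uM final; 37 C, 6 hr; FP endpoint.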
HPGD block = blocks human HPGD enzyme activity; P15428; purified HPGD, NADH fluorescence kinetic, PGE2 substrate; Potency, µM, for inactives: at the highest dose activity change, negative = inhibition, usual class: inhibitors; hit rate 4.3% among 150,000; active means well fitted inhibition curve with a large enough effect, not every such curve was filed as active; inconclusive means small, poorly fitted or top-dose-only effect, or another doubt; inactive means no such curve, though single readings can be large or run the other way
Target sequence (P15428 whole entry, looked up): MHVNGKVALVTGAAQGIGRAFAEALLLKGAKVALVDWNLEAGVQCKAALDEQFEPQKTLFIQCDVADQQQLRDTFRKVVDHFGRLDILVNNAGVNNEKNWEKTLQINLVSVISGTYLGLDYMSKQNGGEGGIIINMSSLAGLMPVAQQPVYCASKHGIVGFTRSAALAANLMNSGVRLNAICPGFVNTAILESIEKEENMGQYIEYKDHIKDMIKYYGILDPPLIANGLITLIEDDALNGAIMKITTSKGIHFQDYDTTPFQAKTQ
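20 nM HPGD preincubated 15 min at room temperature with compound in 50 mM Tris-HCl pH 8, 0.01% Tween 20. Started with 1 mM NAD+ and 30 uM prostaglandin E2; NADH fluorescence (360/450 nm) read 5 times over 30-s intervals, last minus first.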
* = called active by the depositor; [ ] = dose if it differs, or a comment. Unless noted, the call rests on the fitted dose curve; in most records, active means well fitted curve in the direction sought with a large enough effect; inconclusive means small, poorly fitted or top-dose-only effect, or another doubt; inactive means no such curve, though single readings can be large; an effect the other way counts as inactive or inconclusive. Unless noted, on the % scale 0 is the no-effect control and ±100 the full control effect; potency means the concentration at half of the fitted maximal effect.

Screening COc1ccc(N2CCN(C(=O)CSc3ccccc3)CC2)cc1 returned Tau fluor counter -13.6%, JMJD2E inh 1.5%, Tau ThT inhib inconclusive, ALDH1A1 inh inconclusive, Tau FP inhib 7.7% and HPGD block -8.4%.
For O=C(NCc1ccccc1)c1nc2c(nnn2Cc2cccc(Cl)c2)c(=O)[nH]1 the results were Tau fluor counter 1.8%, JMJD2E inh 3.5%, Tau ThT inhib -15.5%, ALDH1A1 inh 14.8%, Tau FP inhib -2.2% and HPGD block 2.51µM*.
O=[N+]([O-])c1nn(-c2ccc3c(c2)OCCO3)n(O)c1=NC1CCCCCC1 was read as Tau fluor counter inconclusive, JMJD2E inh -8.7%, Tau ThT inhib inconclusive, ALDH1A1 inh 14.1µM*, Tau FP inhib 9.7% and HPGD block -4.5%.
`CCC(=O)N1CCc2cc(S(=O)(=O)NC(Cc3ccccc3)C(=O)Nc3ccc(C)cc3)ccc21` (stereo unspecified) gave Tau fluor counter -20.3%, Tau ThT inhib 4.8% and Tau FP inhib -9.1%.
Screening CC1CCc2c(sc(NC(=S)NC(=O)c3ccccc3)c2C#N)C1 (stereo unspecified) returned Tau fluor counter -21.1%, JMJD2E inh -26.6%, Tau ThT inhib inconclusive and Tau FP inhib 2.9%.
Cc1cc(OCC(=O)NCC(C)C)cc(C)c1Br was read as Tau fluor counter -15.1%, JMJD2E inh 8.1%, Tau ThT inhib -13.7%, ALDH1A1 inh inconclusive, Tau FP inhib 3.2% and HPGD block 14.1µM*.
`O=C(CSc1nc2ccccc2s1)Nc1cc(S(=O)(=O)N2CCOCC2)ccc1O` gave Tau fluor counter 2.1%, JMJD2E inh -1.3%, Tau ThT inhib 0.7%, ALDH1A1 inh 1.0%, Tau FP inhib 7.2% and HPGD block 12.6µM*.
For COc1ccc(Nc2ncc(C(=O)N3CCN(c4ccc(F)cc4)CC3)c3ccccc23)cc1 the results were Tau fluor counter 12.6µM*[quencher], JMJD2E inh inconclusive, Tau ThT inhib inconclusive, ALDH1A1 inh -8.7%, Tau FP inhib inconclusive and HPGD block inconclusive.
For C/C(=N\NC(=O)c1ccccc1)c1cc2cc([N+](=O)[O-])ccc2oc1=O the results were Tau fluor counter -14.7%, JMJD2E inh -0.6%, Tau ThT inhib inconclusive, ALDH1A1 inh -14.7%, Tau FP inhib 5.7% and HPGD block 25.1µM*.
Screening O=S(=O)(Nc1ccc(-c2csc(-c3ccccc3)n2)cc1)c1ccc(F)cc1 returned Tau fluor counter inconclusive, JMJD2E inh -16.9%, Tau ThT inhib -8.5%, ALDH1A1 inh 1.0%, Tau FP inhib 11.2µM* and HPGD block -10.0%.
`Cc1ccc(NC(=O)CN2C(=O)S/C(=C\c3ccccn3)C2=O)cc1` gave Tau fluor counter -2.4%, JMJD2E inh 9.1%, Tau ThT inhib 4.5%, ALDH1A1 inh -1.7% and Tau FP inhib -3.7%.
`Cc1ccc(N2CCn3c2nc2c3c(=O)n(CCCc3ccccc3)c(=O)n2C)cc1` gave Tau fluor counter -8.0%, Tau ThT inhib -7.6% and Tau FP inhib -4.8%.
`CCOC(=O)c1cnc2cc3c(cn2c1=O)CCCC3` gave Tau fluor counter -4.3%, JMJD2E inh inconclusive, Tau ThT inhib -0.4%, ALDH1A1 inh inconclusive, Tau FP inhib 6.4% and HPGD block inconclusive.
For CC(=O)c1ccc(NC(=O)c2ccc3nc(-c4ccco4)c(-c4ccco4)nc3c2)cc1 the results were Tau fluor counter inconclusive, JMJD2E inh inconclusive, Tau ThT inhib 12.6µM*, ALDH1A1 inh 3.16µM*, Tau FP inhib -14.2% and HPGD block inconclusive.
For CCCCNC(=O)N(O)C1N(CCCC)C(=O)N(CC(=O)OC)C1(C)C (stereo unspecified) the results were Tau fluor counter 0.7%, JMJD2E inh 3.5%, Tau ThT inhib -3.4%, ALDH1A1 inh 9.0%, Tau FP inhib 2.7% and HPGD block -10.2%.
